Results from PubChem BioAssay (NCATS).
Several values for one entry are separate records, joined by “and”; a condition that tells them apart may be missing. Equal entries are not always repeated. Results filed as inconclusive are left out. A number with no mark means an inactive call. Activity calls are given as the source filed them. Calls come from the whole dose curve; as a rule, active = well fitted curve in the direction sought with a large enough effect; inconclusive = small, poorly fitted or top-dose-only effect, or another doubt; inactive = no such curve, though single readings can be large or run the other way.
% is set by controls: 0 for no effect and ±100 for the full control effect; potency is the fitted concentration of half-maximal effect.

Assay: qHTS Assay for Identifying Gametocytocidal Compounds (AID 743244);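 for max response: actives lower the fluorescent signal which means gametocytes are killed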
Conditions: P. falciparum 3D7 stage III-V gametocytes, alamarBlue, 72 h; max response: stronger effect = lower value
Procedure, shortened: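 P. falciparum 3D7 stage III–V gametocytes (20,000 cells/well) were exposed to compounds for 72 h at 37 °C, 5% CO2. AlamarBlue was then added for 24 h; decreased resorufin fluorescence (Ex 525/Em 598 nm) indicated loss of viability.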
For `[H+].[H+].[Hg+2].[O-]B([O-])[O-].[c-]1ccccc1`, the Potency was 3.55 µM (active).
Compound `CC1(C)S[C@@H]2[C@H](N)C(=O)N2[C@H]1C(=O)O` has a max response of -4.29%.
`C[C@]12C=CC(=O)C=C1CC[C@@H]1[C@@H]2CC[C@]2(C)OC(=O)CC[C@@H]12` showed a max response of -1.22%.
In the case of `CCNCC(O)c1cccc(O)c1` (centres undefined), the max response was -3.84%.
Compound `CCCCCCCCOC(=O)c1ccccc1C(=O)OCCCCCCCC` has a max response of -1.95%.
With `C[C@]12CC[C@H]3[C@@H](CC[C@@]45O[C@@H]4C(O)=C(C#N)C[C@]35C)[C@@H]1CC[C@@H]2O` the max response was -8.72%.
`COC(=O)[C@@H]1[C@H]2CC[C@@H](C[C@H]1OC(=O)c1ccccc1)N2C` showed a max response of 5.25%.
Work on `CN1CCCC(=C(c2cccs2)c2cccs2)C1` yielded a max response of -3.64%.
With `CN1[C@H]2CC[C@@H]1[C@@H](C(=O)O)[C@@H](OC(=O)c1ccccc1)C2` the max response was 17.6% and -3.85%.
`CNC(=O)Oc1ccccc1C(=O)Nc1ccccc1` showed a max response of 8.96%.
With `C[C@@H](CO)NC(=O)[C@@H]1C=C2c3cccc4[nH]cc(c34)C[C@H]2N(C)C1` the max response was -6.08%.
With `[O]=[Cr](=[O])([OH])[O][Cr](=[O])(=[O])[OH]` the max response was 21.1% and 18.4%.
`Cn1sc(Cl)cc1=O` gave a max response of 0.945%.
In the case of `C[C@]12CC[C@H](O)C[C@H]1CC[C@@H]1[C@@H]2CC[C@]2(C)[C@@H](c3ccc(=O)oc3)C[C@H]3O[C@]132`, the max response was 10.6%.
